Only some compounds are listed: those with a hit (about 8.3% of all), similar ones and a draw of the others.
Marburg entry inh: inhibitors of Marburg virus binding or cell entry | Marburg virus pseudotyped entry inhibition, cell reporter | Potency, µM (titrated, usually from 37.8 µM), without a hit: top-dose activity change, negative = inhibition, hits mostly inhibitors | 300,000 tested, 1.8% active | AID 540276; calls by dose curve; tested in HEK293 cells; note: potency is the fitted concentration of half-maximal effect; % is set by controls: 0 for no effect and ±100 for the full control effect
HCV inhibitor: HCV inhibition. Potency, µM (series often up to 41.8 µM), for the others: at the highest dose activity change, negative = inhibition, actives largely listed as inhibitors. Huh7.5.1 HCVcc-Cre infection, luciferase reporter, 44 h. 340,000 tested, 3.4% active. AID 651820; note: potency is the fitted concentration of half-maximal effect; % is set by controls: 0 for no effect and ±100 for the full control effect
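Whole-lifecycle infectious HCVcc-Cre system; cells 1,000/well, compound then virus (~0.5 moi) added 4 h after plating, 44 h culture. Luciferase read 15 sec following 15 min substrate incubation, room temp.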
Lassa entry inh: blocks Lassa virus binding to or entry into cells | 300,000 tested, 1.2% active | Lassa virus pseudotype entry inhibition, cell reporter | Potency, µM (titrated, usually from 37.9 µM), inactives show at the highest dose activity change, negative = inhibition, actives largely listed as inhibitors; calls by dose curve; tested in HEK293 cells; note: potency is the fitted concentration of half-maximal effect; % is set by controls: 0 for no effect and ±100 for the full control effect; nearly all actives have a fitted effect of over 50% in size
Giardia FBPA inh: blocks Giardia fructose-bisphosphate aldolase activity. 290,000 tested, 0.71% active. purified Giardia FBPA. A8B2U2. Potency, µM (highest dose often 59.6 µM), without a hit: at the highest dose activity, negative = inhibition, usual class: inhibitors; note: potency is the fitted concentration of half-maximal effect; % is set by controls: 0 for no effect and ±100 for the full control effect; nearly all actives have a fitted effect of over 55% in size
Target sequence (A8B2U2 whole entry, looked up): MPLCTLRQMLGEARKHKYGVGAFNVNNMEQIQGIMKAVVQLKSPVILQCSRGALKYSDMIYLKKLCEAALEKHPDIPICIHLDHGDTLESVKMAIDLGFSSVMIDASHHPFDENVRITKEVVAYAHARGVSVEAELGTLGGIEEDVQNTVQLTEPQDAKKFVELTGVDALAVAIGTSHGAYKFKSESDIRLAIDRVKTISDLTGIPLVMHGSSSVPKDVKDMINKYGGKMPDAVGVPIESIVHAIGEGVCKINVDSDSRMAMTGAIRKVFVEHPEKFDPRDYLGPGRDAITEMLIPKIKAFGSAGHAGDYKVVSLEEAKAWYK
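40 nM FBPA preincubated 10 min at RT with compound (up to 57.5 uM final), then substrate plus GAPDH/TPI/NAD/arsenate coupling and diaphorase/resazurin added. Fluorescence read after 20 min at RT, 525/598 nm.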
FMDV inh: blocks foot and mouth disease virus | Potency, µM (titrated, usually from 57.9 µM), for the others: at the highest dose activity change, negative = inhibition, usual class: inhibitors | FMDV antiviral cell-based qHTS | 410,000 tested, 1.2% active; calls by dose curve; tested in HEK293T cells; note: read-out not given here; potency is the fitted concentration of half-maximal effect; % is set by controls: 0 for no effect and ±100 for the full control effect; nearly all actives have a fitted effect of over 45% in size
HCMV inh: human cytomegalovirus inhibition; HFF cells, HCMV-luciferase reporter, 72 h; active compounds read low; activity change, negative = inhibition, % at 57.5 µM; 410,000 tested, 4.5% active; AID 1259415; in the data active = activity change below about -60%; inconclusive = no clear call, values can overlap the other calls; inactive = above about -39%; note: % is set by controls: 0 for no effect and ±100 for the full control effect
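Luciferase read-out from HCMV-luciferase-infected HFFs (MOI 1 PFU/cell) 72 h post infection at 37C; compounds added after 16 h cell attachment; activity normalized between buffer-only basal and Salinomycin (10uM) inhibitor controls.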
HCV confirm: HCV inhibition, cherry-pick confirmation; shares compounds with HCV inhibitor; HCVcc-Cre infectious virus cell assay, luciferase, inhibition; Potency, µM (titrated, usually from 41.8 µM), for inactives: top-dose activity, negative = inhibition, usual class: inhibitors; 640 tested, 78% active; note: potency is the fitted concentration of half-maximal effect; nearly all actives have a fitted effect of over 80% in size
HCV host tox: counter-screen for HCV inhibitors: host cell cytotoxicity; AID 720576; 640 tested, 22% active; shares compounds with HCV inhibitor; Potency, µM (highest dose often 41.8 µM), without a hit: top-dose activity change, negative = cytotoxicity, actives largely listed as inhibitors; HCV host cell line cytotoxicity counterscreen;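 note: potency is the fitted concentration of half-maximal effect; 44 h compound exposure; % is set by controls: 0 for no effect and ±100 for the full control effect; nearly all actives have a fitted effect of over 55% in size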
Numbers without * were called inactive; ? = inconclusive; / = not tested or not shown; + = active, no number; [ ] = dose if it differs, or a comment. Unless noted, calls come from the whole dose curve; as a rule, active = well fitted curve in the direction sought with a large enough effect; inconclusive = small, poorly fitted or top-dose-only effect, or another doubt; inactive = no such curve, though single readings can be large; an effect the other way counts as inactive or inconclusive.

SMILES	Marburg entry inh	HCV inhibitor	Lassa entry inh	Giardia FBPA inh	FMDV inh	HCMV inh	HCV confirm	HCV host tox
Cc1ccc(S(=O)(=O)N2C=CC(=O)CC2c2cccs2)cc1 (centres undefined)	/	/	/	/	/	39.7	/	/
CCCCNC(=O)c1nc2cc(C)c(C)cc2nc1-c1cccc(OC(F)(F)F)c1	/	/	/	/	/	25.0	/	/
CC1CC(C)CN(c2ccc(-n3cnnn3)cc2[N+](=O)[O-])C1 (centres undefined)	?	3.0%	-17.0%	0.3%	-16.2%	-39.1	/	/
COc1ccccc1-c1oc2ccccc2c(=O)c1OC	/	/	/	5.5%	/	/	/	/
Cc1cccc2[nH]c3c(N4CCN(C(=O)c5ccco5)CC4)ncnc3c12	-20.2%	-35.1%	0.8%	-5.5%	?	/	/	/
O=C1/C(=C/c2ccccc2)C[C@@]2(O)[C@H]3Cc4ccc(O)c5c4[C@@]2(CCN3CC2CC2)C1O5 (some centres undefined)	/	3.16µM*	/	/	10µM*	/	6.28µM*	9.95µM*
Cc1cccc(C2=N[C@@H](CC(C)C)CO2)c1	/	/	/	-6.1%[136 µM]	/	/	/	/
COc1ccc(C(=O)NCCNc2nc3c(C)cccc3cc2C#N)cc1OC	/	?	/	0.3%	-27.5%	1.2	17.7µM*	25.5%
Cn1c(SCc2ccc(F)cc2Cl)nc2ccccc2c1=O	?	?	?	/	?	?	6.28µM*	14.1µM*
COc1ccc(-c2cc(C)no2)cc1S(=O)(=O)N1CCN(c2ccc([N+](=O)[O-])cc2)CC1	/	3.98µM*	/	-1.8%	-24.5%	+	8.87µM*	25µM*
CCOC(=O)C1=C(C)N=c2s/c(=C/c3ccco3)c(=O)n2C1c1cccc(OC)c1 (centres undefined)	?	?	?	-18.8%	-26.6%	/	?	39.5%
CC(C)Cc1ccc(C(C)C(=O)Nc2ccccc2O)cc1 (centres undefined)	?	4.47µM*	?	-5.5%	?	-82.0*	4.45µM*	9.95µM*
CNc1nc2cc([N+](=O)[O-])c([N+](=O)[O-])cc2nc1NC	7.94µM*	?	-28.1%	14.9%	?	-85.8*	19.9µM*	?
Cc1coc2c1c(C)cc1oc(=O)c(CC(=O)NCc3ccc(Cl)cc3)c(C)c12	5.0%[46.1 µM]	/	17.2%[46.1 µM]	/	6.8%	3.5	/	/
Cc1ccc(CSCC(=O)N2CCN(c3ccccc3F)CC2)cc1	/	/	4.8%[46.1 µM]	/	1.5%	-18.2	/	/
CCn1nnc(-c2ccccc2NC(=O)C(F)(F)F)n1	8.6%	?	18.6%	-7.8%	/	19.5	?	-16.9%
Cc1[nH]nc2c1-c1nc3ccccc3nc1C(C)(C)C2	?	5.62µM*	?	-0.3%	?	-74.3*	7.91µM*	?
O=C(OCCOc1cccc(Cl)c1)c1cc(S(=O)(=O)N2CCCCC2)ccc1N1CCOCC1	?	?	?	/	?	-88.2*	3.53µM*	6.28µM*
O=C(c1cn(-c2ccccc2)nc1-c1cccc([N+](=O)[O-])c1)N1CCCCC1	1.8%[46.1 µM]	?	-29.9%	-19.1%	-7.0%	?	11.2µM*	26.1%
Cc1cc(C)c(NC(=O)Cn2c(=O)n(-c3cccc(C(F)(F)F)c3)c(=O)c3c(C)c(C)sc32)c(C)c1	-30.5%[46.1 µM]	/	5.7%[46.1 µM]	/	-8.2%	-24.3	/	/
CCOC(=O)c1cc(-c2ccco2)nc2c1c(C)nn2CCC#N	-25.2%	?	-3.0%	-2.7%	0.0%	-10.3	?	9.7%
CC(C)C(=O)Nc1cccc(C(=O)NCc2ccc3c(c2)OCO3)c1	?	?	-0.3%	-1.4%	-17.0%	45.7	/	/
CCC1=C2CC[C@H]3C(=O)NC(=O)[C@H]3[C@H]2[C@@]2(C)C(=NCC(=O)OC)OC(=O)N2C1=O	/	/	/	2.2%	/	/	/	/
COc1ccccc1N1CCN(S(=O)(=O)CCNC(=O)C(c2ccccc2)c2ccccc2)CC1	/	/	-29.5%[46.1 µM]	/	-22.4%	-37.3	/	/
COc1cc(NC(=O)c2ccccc2OCc2ccccc2)cc(OC)c1OC	/	?	/	6.2%	?	4.4	14.1µM*	12.3%
SMILES	Marburg entry inh	HCV inhibitor	Lassa entry inh	Giardia FBPA inh	FMDV inh	HCMV inh	HCV confirm	HCV host tox
O=C(Nc1ccc([N+](=O)[O-])cc1)Nc1ccc(OC(F)F)c(Cl)c1	?	?	14.6µM*	-1.5%	25.1µM*	-101.3*	7.05µM*	8.87µM*
Cc1cccc(Cn2c(NCCO)nc3c2c(=O)n(C)c(=O)n3C)c1	?	1.78µM*	-28.5%	0.3%	?	-74.7*	3.96µM*	2.5µM*
CC(=O)c1cccc(OCc2cc(C(=O)N3CCSCC3)no2)c1	12.2%	16.1%	0.4%	/	45.7%	79.1	/	/
C=C1C(C2(C)C=CC(=O)C(C)(C)C2CC(=O)OC)CC[C@@]2(C)C(c3ccoc3)OC(=O)C3OC132 (some centres undefined)	/	/	/	-2.7%	5.3%	/	/	/
CCC(=O)Nc1c(C(=O)Nc2ccc3c(c2)OCCO3)oc2ccccc12	-4.2%	-25.3%	?	-18.0%	32.9%	40.3	/	/
COc1ccc(CCn2c(SCC(=O)Nc3cc(C)on3)nc3ccsc3c2=O)cc1OC	?	?	-43.1%	-1.1%	-10.0%	-11.8	?	25.0%
CC(C)(C)OC(=O)COc1cc(O)c2c(=O)cc(-c3ccccc3)oc2c1	?	?	?	-1.8%	-28.6%	?	28µM*	-28.6%
CCOc1ccc2c(C)nc(NC3=NC(C)(C)C=C(C)N3)nc2c1	?	5.01µM*	-17.8%	4.5%	-20.0%	97.4	7.05µM*	?
CCOC(=O)c1c(-c2ccccc2)oc2ccc(O)cc12	/	2.82µM*	/	0.0%	-4.8%	-1.0	14.1µM*	-30.4%
Cc1c(C(=O)Nc2cccc([N+](=O)[O-])c2)csc1-c1ccccc1	?	7.08µM*	?	-24.4%	-1.3%	-75.3*	11.2µM*	?
COc1ccc(NC(=O)COC(=O)c2c3c(nc4ccccc24)CCCC3)cc1Cl	?	4.47µM*	?	5.0%	?	?	4.99µM*	31.5µM*
CCOC(=O)N1CCC(NC(=O)CCc2c(C)nc3c(c(C)nn3C(C)(C)C)c2C)CC1	?	5.62µM*	?	-13.3%	?	-73.0*	12.5µM*	?
CC(=O)Nc1ccc(NC2=C(Cl)C(=O)c3ccccc3C2=O)cc1	?	3.16µM*	?	?	28.2µM*	-100.7*	25µM*	22.3µM*
COc1cc(N)c(Cl)cc1C(=O)N[C@H]1CCN(CCCOc2ccc(F)cc2)C[C@H]1OC	/	1.78µM*	/	-5.8%[21.7 µM]	?	-94.3*	4.45µM*	4.0%
COC(=O)c1ccc2nc(NC(=O)C3CCCCC3)sc2c1	?	6.0%	14.1%	3.4%	-2.8%	136.6	/	/

Assay outcomes: PubChem BioAssay, National Center for Advancing Translational Sciences (NCATS)
